In all, about 190,000 compounds went through this assay and about 1,300 (0.68%) were called active. This is one part of a sample in which actives are shown more often than they occur. No stated cut-off is given here; in the data, active means inhibition above about 50%; inactive means the rest.

The target of the test is Mannose-6-phosphate isomerase (Homo sapiens) (UniProt P34949). Nature of the test: MPI inhibition at elevated mannose 6-phosphate – biochemical, fluorescence intensity, high mannose 6-phosphate, primary screen (AID 1220). The settings on record: recombinant PMI enzyme, coupled fluorescence intensity; at 20 µM; active compounds read high.
Chain of Mannose-6-phosphate isomerase (Homo sapiens) (P34949 whole entry, looked up): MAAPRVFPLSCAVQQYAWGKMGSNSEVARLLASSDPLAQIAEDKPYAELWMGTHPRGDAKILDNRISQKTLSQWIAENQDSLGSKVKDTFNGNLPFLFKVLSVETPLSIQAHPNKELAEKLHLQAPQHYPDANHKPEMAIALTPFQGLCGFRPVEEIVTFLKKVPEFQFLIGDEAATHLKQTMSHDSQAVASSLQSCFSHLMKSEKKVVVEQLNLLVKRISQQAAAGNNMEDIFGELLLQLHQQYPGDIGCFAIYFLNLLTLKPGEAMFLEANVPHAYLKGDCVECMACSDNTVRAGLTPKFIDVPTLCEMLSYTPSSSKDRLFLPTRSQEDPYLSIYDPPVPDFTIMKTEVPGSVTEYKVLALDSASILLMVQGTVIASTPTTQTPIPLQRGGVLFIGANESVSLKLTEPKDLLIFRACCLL
By inhibition is commonly meant the change of the read-out against control, counted positive when it falls. Consider `CCn1nc(C)c(C(=O)Nc2cc(Oc3ccc(Cl)cc3)cc([N+](=O)[O-])c2)c1C`, for which the inhibition was 4.3% (inactive). For the molecule `Cc1cc(/C=C2\SC(N)=NC2=O)c(C)n1-c1ccc(F)cc1`, the inhibition is 32.4% (inactive).

In the case of `O=c1cc(C(F)(F)F)nc(-c2ccccc2)[nH]1`, the inhibition is 0.9% (inactive). Take `Cc1nc(-c2ccc(C(=O)Nc3ccccc3F)cc2)cs1`: the inhibition was -3.7% (inactive). Consider `Cc1ccccc1C(=O)Nc1ccc2c(C#N)c3nc4ccccc4nc3n2c1`, for which the inhibition was 6.1% (inactive). The figure for `CN(C)S(=O)(=O)c1cccc(N2C(=O)CC3(CCCCC3)CC2=O)c1` is 0.9% (inactive); for `O=C(CCN1C(=O)/C(=C/C=C/c2ccccc2)SC1=S)Nc1cccnc1` it is 1.5% (inactive); for `CN(C)/C=C/C(=O)c1cc(N2CCOCC2)ccc1[N+](=O)[O-]` it is 55.9% (active).

As to `FC(F)(F)c1cc(-c2cccs2)nc2nc(N3CCOCC3)sc12`, the inhibition was -4.4% (inactive). On to `CN=c1scc(-c2ccccc2F)n1/N=C/c1ccc[nH]1`, for which the inhibition is -2.3% (inactive). With `Cc1cccc(/C=N/NC(=O)CNc2cccc3ccccc23)n1` the figure was 61.8% (active). Consider `OCCNC(=S)Nc1ccc(Oc2ccccc2)cc1`, for which the inhibition was 2.2% (inactive).

On to `CCc1nc(N2CCOCC2)c(C#N)c2c1CCCC2`, for which the inhibition is 4.2% (inactive). As for `Cc1ccc(C(=O)Oc2ccccc2N2C(=O)C3C4CCC(C4)C3C2=O)cc1` (stereo not given), the inhibition is 0.7% (inactive). The figure for `Cc1ccc(/C=C2\SC(=S)N(C3CCS(=O)(=O)C3)C2=O)cc1` (stereo not given) is -2.5% (inactive); for `CC1(C)CC(=O)C(C=Nc2ccc(O)cc2)=C(O)C1` it is 21.8% (inactive); for `COc1ccc2c(C)cc(=O)[nH]c2c1` it is -3% (inactive).

As to `CC(=O)Cc1nsc(NC(=O)c2ccccc2)n1`, the inhibition is 6.4% (inactive). Regarding `Cn1cc(Br)c(C(=O)NN2C(=O)C3C4C=CC(C5CC45)C3C2=O)n1` (stereo not given), the inhibition was 2.3% (inactive). In the case of `CC(C(=O)Nc1cccc([N+](=O)[O-])c1)N1CCN(C/C=C/c2ccccc2)CC1` (stereo not given), the inhibition was 12% (inactive). With `CC(=O)Nc1cccc(NC(=S)Nc2ccc(F)c(Cl)c2)c1` the figure was 41.1% (inactive); with `CC(=O)N1CCC(N(CCN2CCOCC2)C(=S)Nc2cccc(C)c2)CC1`, -11.5% (inactive); with `O=C(O)C1C2CCC(O2)C1C(=O)Nc1ccc(F)cc1` (stereo not given), -3.9% (inactive). With `Cc1cccc(NS(=O)(=O)c2cc(C(=O)N3CCOCC3)ccc2Cl)c1` the figure was 6.8% (inactive); with `COc1ccc2c(c1)CCC1C2=NN(/C(C)=C\C(C)=O)C1c1ccc(F)cc1` (stereo not given), 54.4% (active). Turning to `CC1(C)CC(=O)C2=C(C1)N(c1cccnc1)C(N)=C(C#N)C2c1cccs1` (stereo not given), the inhibition is 53.9% (active). With `Cc1ccc2[nH]c3c(c2c1)CCNC3=O` the figure was -5.2% (inactive); with `Cc1ccc(NC(=O)C(Nc2ccccc2)c2ccccc2)cc1` (stereo not given), 1.5% (inactive); with `COc1cc(N/C=C2\CC(=O)NC(C)=C2C#N)cc(OC)c1OC`, 70.9% (active). The figure for `COc1ccc(C(=O)Nc2cc(OC)cc(OC)c2)cc1` is 10% (inactive); for `C#CCNC(=O)C1=C[C@H](c2ccc(Br)cc2)C[C@H](OCCCCO)O1` it is 37.7% (inactive); for `CCN(CC)S(=O)(=O)c1cccc(C(=O)N/N=C/c2cc(OC)c(O)c(OC)c2)c1` it is 15.5% (inactive). With `Cc1cc(C)c(NC(=O)CS)c(Cl)c1` the figure was -11.6% (inactive); with `Cc1c(Cl)c([N+](=O)[O-])nn1CCCC(=O)N1CCN(c2ccccc2)CC1`, -19.1% (inactive).

`CCCn1c(C)cc(C)c(C#N)c1=O`: the inhibition was -3.4% (inactive). The figure for `CCOC(=O)c1nn(-c2ccccc2)c(=O)c2c(N)scc12` is 63.3% (active); for `Cc1cc(-c2ccco2)n(CC(=O)O)n1` it is -2.6% (inactive).

In the case of `COCCn1c(N)c(C(=O)OCc2ccccc2)c2nc3ccccc3nc21`, the inhibition was 49.4% (inactive). In the case of `CCOC(=O)c1c(C)[n+]([O-])c2ccc3c(non3O)c12`, the inhibition is 10.7% (inactive). Turning to `COc1ccc(/C(C)=N\NS(=O)(=O)c2ccccc2)cc1OC`, the inhibition is 4.4% (inactive). For `CCOC(=O)c1cc(CC)sc1/N=C/C1=C(O)CC(C)(C)CC1=O`, the inhibition was 7.3% (inactive).

On to `COc1ccc(/C=N\NC(=O)c2cccc(Br)c2)c(OC)c1`, for which the inhibition was 3% (inactive). Take `CC(=O)c1cc2c(cc1N/C(=N/S(=O)(=O)c1ccc(C)cc1)c1ccc(Cl)cc1)OCO2`: the inhibition is 7.7% (inactive).

Regarding `CCOC(=O)C1CCN(C(=O)c2c(C)oc3c2C(=O)c2ccccc2C3=O)CC1`, the inhibition is 55.2% (active). Regarding `NC(=O)C1=C[C@H](c2ccc(C(F)(F)F)cc2)C[C@H](OCc2ccc(CO)cc2)O1`, the inhibition was 43.9% (inactive). As to `CCCc1nc(N)c(C#N)c(N)c1C#N`, the inhibition is 3.2% (inactive). With `Oc1ccc(N=Nc2c(O)ccc3ccccc23)cc1` the figure was 20.8% (inactive); with `Cc1cc2nccc(-c3ccccn3)n2n1`, -0.9% (inactive).

Turning to `Nc1ccccc1C(=O)N1CCCC1`, the inhibition is 8.2% (inactive). With `O=C(N/N=C/c1cc2c3c(c1O)CCCN3CCC2)c1ccccc1O` the figure was 50.2% (active); with `C=C(C)C1Cc2c(C)nn(-c3ccccn3)c2C1` (stereo not given), -10.9% (inactive); with `Cc1ccccc1Nc1c([N+](=O)[O-])ccc2c1=NC1(CCCCC1)N=2`, 38.7% (inactive). `CCOc1cc(-c2c(C#N)c(N)nc3c2CCCC3)ccc1O`: the inhibition is 12.6% (inactive).

As for `Cc1ccc2cc(CCNC(=O)c3ccc(C)c([N+](=O)[O-])c3)c(=O)[nH]c2c1`, the inhibition is -17% (inactive).

Turning to `O=C(Cc1cccs1)NC(c1ccccc1)c1ccccc1`, the inhibition is -1.3% (inactive).

Consider `c1ccc2c(Nc3ccc4c(c3)OCCO4)c3c(nc2c1)CCC3`, for which the inhibition is 12.8% (inactive).

As for `CCn1c(=O)c(C(=O)NNS(=O)(=O)c2ccc(Cl)cc2)c(O)c2ccccc21`, the inhibition was -7.4% (inactive). Consider `O=C(c1ccc(C(F)(F)F)cc1)N1CCC(=O)N(C(COCc2ccccc2)Cc2ccccc2)CC1` (stereo not given), for which the inhibition was -5.1% (inactive). Take `COC(=O)c1ccc(NC(=O)C(=O)c2cccn2C)cc1`: the inhibition was 52.2% (active). The figure for `CCc1nc2ccc(C(=O)Nc3ccc(NC(C)=O)cc3)cc2nc1CC` is 7.1% (inactive).

The record behind these values is PubChem BioAssay AID1220 (Sanford-Burnham Center for Chemical Genomics, 2008).
